# Screening data deposited in PubChem BioAssay by several laboratories.
# Rows were chosen to be rich in hits. Some 2.4% of all compounds tested hit in one or more screens of this group.
# Mcl1-Noxa inh – Mcl-1/Noxa binding inhibitors, primary screen, biochemical, TR-FRET, 1536-well | TR-FRET Mcl-1/Noxa peptide binding, 2 h | inhibition, % at 21.7 µM | 220,000 tested, 1.5% active | AID 1022, 2008;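 active = compounds that cut the protein-peptide binding signal by more than 50% relative to plate controls in a single-dose test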;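 note: His-tagged Mcl-1 with rhodamine Noxa BH3 peptide and terbium anti-His antibody; 0% = Mcl-1 plus Noxa peptide wells and 100% = peptide-only wells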
# Target sequence (Q07820 whole entry, looked up): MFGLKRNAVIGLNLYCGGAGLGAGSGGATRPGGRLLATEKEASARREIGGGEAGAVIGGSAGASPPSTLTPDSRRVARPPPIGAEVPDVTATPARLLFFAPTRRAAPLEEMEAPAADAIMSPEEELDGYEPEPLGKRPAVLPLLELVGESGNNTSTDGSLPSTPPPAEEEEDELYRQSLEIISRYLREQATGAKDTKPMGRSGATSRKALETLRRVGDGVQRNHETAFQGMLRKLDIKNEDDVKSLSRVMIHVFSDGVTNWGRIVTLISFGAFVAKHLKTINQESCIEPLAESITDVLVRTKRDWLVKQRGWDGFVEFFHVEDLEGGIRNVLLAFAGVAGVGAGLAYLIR
# TNF death inh – inhibitors of TNF-alpha triggered necroptosis, primary screen, cell-based, Jurkat FADD-/-, single concentration; Jurkat FADD-/- TNF necroptosis rescue, ATP luminescence, 24 h; 0 = TNF only, 100 = no-TNF cells; activation (protection from cell death), % at 10 µM; 220,000 tested, 0.068% active;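 active = activation, meaning protection from cell death, of at least 50% relative to plate controls; inactive = activation below 50%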;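 note: necroptosis triggered by 40 ng/mL TNF-alpha added together with compound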
# Mcl1 Bid PPI – Mcl-1/Bid binding inhibitors, primary screen, biochemical, TR-FRET, 1536-well. Induced myeloid leukemia cell differentiation protein Mcl-1 (Homo sapiens), Q07820. TR-FRET Mcl-1/Bid-Dy647 peptide binding. inhibition, % at 21.7 µM. 220,000 tested, 0.97% active;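 active = compounds that cut the binding signal by more than half at the single screening dose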;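 note: His-tagged Mcl-1 with europium anti-His antibody binding Bid BH3 peptide; 0% = Mcl-1 plus peptide wells and 100% = peptide-only wells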
# Mcl-1 Bim block – inhibitors of Bim peptide binding to Mcl-1, primary screen, biochemical, bead-based flow cytometry, multiplex. Induced myeloid leukemia cell differentiation protein Mcl-1 (Homo sapiens), Q07820. Bim peptide-Mcl-1 binding. inhibition, % at 10 µM. 190,000 tested, 0.1% active. AID 1009, 2008; in the data active = inhibition above about 40%;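 note: 0% = no compound tracer wells and 100% = peptide blocker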
# MCL1-BIM inh – inhibitors of MCL1 binding to BIM-BH3, primary screen, biochemical, fluorescence polarization. GST-MCL1 / FITC-Bim-BH3 fluorescence polarization. inhibition, % at 10.9 µM. 320,000 tested, 0.68% active. AID 2057, 2009;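 active = inhibition above the mean inhibition of all tested compounds plus 3 SD, set per campaign, cut at about 40% in these data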;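 note: 0% = DMSO wells and 100% = unlabeled Bim-BH3 peptide control; higher means more loss of mP so more displacement of Bim peptide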
# zVAD death inh – inhibitors of zVAD-triggered necroptosis, primary screen, L929 cells; AID 1377, 2008; 220,000 tested, 0.38% active; L929 zVAD necroptosis rescue, ATP luminescence, 24 h; with zVAD 60 µM; viability rescue, % at 10 µM;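 active = activation, scaled between plate controls, above about 75%, limit read from the data; inactive = activation under that limit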;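 note: 0% = zVAD with DMSO and 100% = DMSO alone without zVAD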
# * marks the source's active call; other numbers are inactive results; / = no result shown.
SMILES,Mcl1-Noxa inh,TNF death inh,Mcl1 Bid PPI,Mcl-1 Bim block,MCL1-BIM inh,zVAD death inh
O=C(N/N=C/c1cccc([N+](=O)[O-])c1)c1ccc(Br)cc1,32,-1,4,-3,31,4
CCOc1cc(N2CCOCC2)c(OCC)cc1NC(=O)c1cc(-c2ccco2)nc2ccccc12,49,-16,78*,-3,14,2
Brc1cccc(OCCOCCn2ccnc2)c1,15,1,72*,0,-2,0
COc1ccc2[nH]c3c4c(ccc3c2c1)C(=O)C=CC4=O,98*,-29,82*,/,/,29
O=C(Nc1cccc(-c2ccc3nncn3n2)c1)c1ccco1,-6,-1,-9,41*,-3,5
CCOc1ccc(NC(=O)NCc2ccc3c(c2)OCO3)cc1,/,/,/,/,0,/
O=C(O)c1cc(S(=O)(=O)N2CC=C(c3ccccc3)CC2)ccc1O,/,/,/,/,6,/
CC1CC(C)CN(CCOc2ccccc2-c2ccccc2)C1 (stereo not drawn),31,5,57*,-3,4,/
CN(C)c1ccc(S(=O)(=O)c2ccc(Cl)cc2)cc1,4,1,-21,0,12,1
Cc1sc2ncnc(OCC(=O)Nc3ccc4c(c3)OCCO4)c2c1C,-5,0,99*,1,-5,0
Cc1cc(=O)oc2cc(OCc3ccc(C(=O)OCC(=O)Nc4ccc(N(C)C)cc4)cc3)ccc12,96*,-3,92*,0,/,1
CC(=O)Nc1ccc2nc3ccccc3nc2c1,-1,0,-35,/,50*,2
Cc1cccc(NC(=O)CN2C(=O)N/C(=C/c3ccc(C)s3)C2=O)c1,18,1,-4,-8,-104,2
CCN(C(=O)COC(=O)c1cc(-c2ccc(C)o2)nc2ccccc12)C1CCS(=O)(=O)C1 (stereo not drawn),68*,-2,21,-1,33,0
O=[N+]([O-])c1ccc(-c2ccc(C=Nc3cccc4ccccc34)o2)cc1,15,-15,-19,0,-9,1
CCN(CC(=O)Nc1ccccc1C(F)(F)F)C(=O)/C=C/c1ccc(Cl)c([N+](=O)[O-])c1,/,/,/,/,-16,/
Cc1nn(CC(=O)Nc2ccc3c(c2)nc2n3CCN(C3CCCCC3)C2)c(=O)c2ccccc12,70*,1,-7,2,27,4
Cc1ccc(-n2c(C)n[nH]c2=S)cc1C,12,0,97*,-7,-8,1
COc1ccc(NC(=O)CN(C)C(=O)c2cn(-c3ccccc3)nc2-c2ccc(Cl)cc2)cc1,/,/,/,/,-1,/
Nc1c(C=C2C=CC(=O)C=C2)c(=O)nc2sc(CC(=O)N3CCCC3)nn12,/,/,/,/,-3,/
CC(OC(=O)c1cccc(N2C(=O)c3ccccc3C2=O)c1)C(=O)Nc1ccc(N(C)C)cc1 (stereo not drawn),76*,2,40,-4,12,2
CCN1CCN(CC(=O)c2c[nH]c3ccc(C)cc23)CC1,16,0,0,59*,-4,-1
CN(C)c1ncnc2c1NC1=C(S2)C(=NCCCC(=O)O)CC(C)(C)C1,40,-3,-45,-1,32,0
CC(=O)c1cnc(N(C)C)s1,9,0,3,2,2,0
Cc1ccc2[nH]cc(C(=O)CN3CCOCC3)c2c1,21,-1,-4,3,-4,0
COc1cc(C(=O)NCc2ccc(C(=O)NCC(OC)OC)cc2)cc(OC)c1OC,2,0,64*,0,-6,2
COc1cc(/C=C(\C#N)C(=O)c2c[nH]c3ccccc23)cc(OC)c1O,70*,1,46,3,-51,0
